The campaign covered roughly 340,000 compounds. About 280 (0.082%) were called active. The list comes from a sample in which actives are over-represented; it also holds similar structures and randomly drawn compounds. Unmarked numbers belong to inactive results. Cut-off read from the data, not from the text of the source: active = inhibition mostly above about 23% (no sharp cut-off); inactive = mostly below about 18%.
target: 5-hydroxytryptamine receptor 5A (Homo sapiens) (UniProt P47898); assay: inverse agonism at human 5-HT5A receptor – cell-based, luminescence, full-deck HTS, counter-screen for OPRM1-OPRD1 heterodimer inverse agonist project, primary screen (AID 504634); settings: HTR5A cell line, at 9.3 µM, stronger effect = higher value;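 note: 0% = cells with DMSO and 100% = no-cell wells with DMSO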
Sequence (P47898 whole entry, looked up): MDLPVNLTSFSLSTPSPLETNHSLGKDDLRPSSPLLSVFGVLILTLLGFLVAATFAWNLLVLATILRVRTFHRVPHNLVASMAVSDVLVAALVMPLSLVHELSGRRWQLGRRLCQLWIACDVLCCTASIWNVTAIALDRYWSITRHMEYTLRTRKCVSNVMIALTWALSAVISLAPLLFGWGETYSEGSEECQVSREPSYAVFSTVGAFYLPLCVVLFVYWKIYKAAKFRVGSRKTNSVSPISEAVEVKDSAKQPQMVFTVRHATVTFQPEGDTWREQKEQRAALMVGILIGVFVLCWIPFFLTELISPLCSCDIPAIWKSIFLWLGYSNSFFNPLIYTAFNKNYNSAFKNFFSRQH

| Structure (SMILES) | inhibition |
| --- | --- |
| NS(=O)(=O)c1ccc(CCNC(=O)c2nc(CS(=O)(=O)c3ccc(Cl)cc3)no2)cc1 | -12.4% |
| CCc1ccc(NC(=O)CCNS(=O)(=O)c2cccs2)cc1 | -3.72% |
| CCOc1ccc(S(=O)(=O)Nc2cccc(C(=O)NCC3(N4CCCCC4)CCCCC3)c2)cc1 | -7.44% |
| CN1CCN(C2=NCCO2)CC1 | 13.4% |
| COc1ccc(S(=O)(=O)N2CCSCC2)cc1 | 16.4% |
| COc1cc(N)c(Cl)cc1C(=O)OCC(=O)c1ccc2c(c1)NC(=O)CO2 | 10.7% |
| NC(=O)c1cc(S(=O)(=O)NCCCc2ccco2)cs1 | 1.79% |
| CCC1Nc2ncnc(N3CCN(c4ccccc4)CC3)c2N(Cc2ccc(Cl)cc2)C1=O (stereo not drawn) | 72% (active) |
| Cc1ccc2cc(CN(c3ccc(C)c(C)c3)S(C)(=O)=O)c(=O)[nH]c2c1 | -3.96% |
| CC1(c2nnc(Cc3ccccc3)o2)CC(c2ccccc2F)=NO1 (stereo not drawn) | -30.2% |
| Cc1noc(C)c1COc1ccc(C(=O)NCCOc2ccccc2)cc1 | -0.9% |
| COc1ccc(C#Cc2c(-c3ccc(OC)cc3)oc3ccc(-c4ccc5c(c4)OCO5)cc23)cc1 | 5.51% |
| COc1ccc(-c2nnc(SC(C)C(=O)NC3CC3)o2)cc1 (stereo not drawn) | 24.2% (active) |
| CC(=O)N1CCN(c2ccc(NCc3ccc(C(C)C)cc3)cc2)CC1 | -28.6% |
| COc1cc(C(=S)N2CCOCC2)cc(OC)c1OC(=O)c1cc([N+](=O)[O-])c(C)c([N+](=O)[O-])c1 | -9.45% |
| COc1ccc(N(CC(=O)NC2CCCCC2)S(=O)(=O)c2c(C)[nH]c(=O)[nH]c2=O)cc1 | 1.68% |
| COc1ccc(N2CC(C)Cn3c2nc2c3c(=O)n(Cc3ccccc3F)c(=O)n2C)c(OC)c1 (stereo not drawn) | 6.23% |
| CCc1nccn1CCC(=O)N1CCCC(N2CCN(c3ccccc3F)CC2)C1 (stereo not drawn) | 5.46% |
| CC[n+]1cc(C)ccc1/C=C/c1ccc(N(C)C)cc1 | 9.17% |
| CCCCN1CC(COc2ccccc2)Oc2cccc(F)c2S1(=O)=O (stereo not drawn) | -4.35% |
| CCOC(=O)c1c(C)[nH]c(C)c1S(=O)(=O)NCCCc1ccco1 | 16.2% |

| Structure (SMILES) | inhibition |
| --- | --- |
| COc1ccc([C@H]2CC(=O)C=C(c3ccc(CO)cc3)C2)cc1 | 8.13% |
| Nc1nonc1-n1nnc(C(=O)N/N=C/c2cc(Br)ccc2O)c1CSC1=NCCS1 | -4.39% |
| CC(C)CCNC(=O)C(C)N(C(=O)Cn1nnc(-c2ccc(F)cc2)n1)C1CCCC1 (stereo not drawn) | -27.5% |
| O=C(Nc1ccc2c(c1)C(=O)OC2)Nc1cccc2ccccc12 | -14.2% |
| CN1C(CC(=O)Nc2ccc(Br)cc2)c2ccccc2CC1(C)C (stereo not drawn) | -2.97% |
| CN(CCc1ccccc1)C(=O)c1cccc(NC(=O)Cc2ccc([N+](=O)[O-])cc2)c1 | -40.2% |
| CN(CCO)S(=O)(=O)c1ccc2c(c1)C(=O)c1cc(S(=O)(=O)N(C)CCO)ccc1-2 | -0.05% |
| CCn1c(=O)n(CC)c2cc(N3CCCC3)c(NC(=O)c3ccccc3Br)cc21 | 10.1% |
| COc1cc(C)nc(N2CCCC(C(=O)NCC(C)C)C2)n1 (stereo not drawn) | -13.9% |
| COc1cccc(NC(=O)COC(=O)CCOc2ccccc2OC)c1 | -27.4% |
| CC(=O)c1ccc(Oc2cc(C)nc(-n3nc(C)cc3C)n2)cc1 | 6.21% |
| COc1cc(C(=S)N2CCOCC2)cc(OC)c1OC(=O)c1ccc([N+](=O)[O-])cc1[N+](=O)[O-] | -0.97% |
| CC(C)(C)c1ccc(S(=O)(=O)N2CCN(C(=O)c3ccc4c(c3)C(=O)N(Cc3ccncc3)C4=O)CC2)cc1 | 5.4% |
| Cc1c(-c2ccccc2)cn2c1-c1ccc(C)n1CC2 | -5.32% |
| O=C(NNc1cc(Cl)cc(Cl)c1)c1c(F)cccc1Cl | 5.05% |
| Cc1sc2ncn(CC(=O)NCCCC(=O)N3CCN(c4ccccc4F)CC3)c(=O)c2c1C | 1.47% |
| C=CCn1c(SCC(=O)NC(=O)Cc2ccccc2)nc2ccccc2c1=O | 4.86% |
| Cc1cc(C(=O)COc2ccccc2[N+](=O)[O-])c(C)n1-c1cccc(S(=O)(=O)N2CCOCC2)c1 | -23.2% |
| CCn1cc(C(=O)NCCCN2CCCCCC2)c(=O)c2cc(S(=O)(=O)N3CCc4ccccc4C3)ccc21 | -11% |
| CC(=O)c1cccc(OCc2cc(C(=O)NC(C)Cc3cccnc3)no2)c1 (stereo not drawn) | -3.71% |
| OCCN1CCN(CCO)C1=S | 12.7% |

| Structure (SMILES) | inhibition |
| --- | --- |
| O=C(Cc1ccccn1)c1ccc(O)cc1O | 12.8% |
| CCC(C(=O)OC)n1cnc2scc(-c3ccc(C)cc3)c2c1=O (stereo not drawn) | 18% |
| CC(C)(C)n1nnnc1C(c1ccccc1F)N1CCN(C(=O)c2ccco2)CC1 (stereo not drawn) | -20.1% |
| CCOC(=O)C1CCN(C(=O)Nc2cccc(OC)c2)CC1 | 17.6% |
| Nc1scc(-c2ccncc2)c1Cl | 4.78% |
| CCCC(=O)N1CCN(c2nnc(-c3ccc(C)cc3)c3ccccc23)CC1 | -8.96% |
| S=C(Nc1ccc(Br)cc1Cl)N1CCC2(CC1)OCCO2 | 2.4% |
| CC1CCCN(c2ccc(C(=O)NCCc3ccccc3)cn2)C1 (stereo not drawn) | -15.3% |
| CCNS(=O)(=O)c1ccc(CCC(=O)N2CCN(c3ccc(OC)cc3)CC2)cc1 | 8.47% |
| COc1ccc(-c2nnc(SCC(=O)NC3CCCCC3)o2)cc1OC | 0.53% |
| COc1ccc2oc(C(=O)N(CC(C)C)C3CCS(=O)(=O)C3)c(C)c2c1 (stereo not drawn) | 5.04% |
| CCCC1NC(=O)NC(C)=C1C(=O)OCC (stereo not drawn) | -17.2% |
| O=C(NCc1ccncc1)C1CCN(C(=O)c2cccc(Cl)c2)CC1 | -13.3% |
| CN(C(=O)COC(=O)CCCc1c[nH]c2ccccc12)c1c(N)n(Cc2ccccc2)c(=O)[nH]c1=O | 20.6% |
| O=c1ccc2c(-c3ccccc3S(=O)(=O)O)c3ccc(O)c(O)c3oc-2c1O | 24.5% (active) |
| CCn1c(SCC(=O)N(C)C2CCS(=O)(=O)C2)nnc1-c1cccs1 (stereo not drawn) | -22.6% |
| COC(=O)c1ccc(Sc2ccc(F)cc2)c(N)c1 | -3.93% |
| COc1ccc(NS(=O)(=O)c2cc(NC(=O)c3ccc(S(=O)(=O)N(C)C)cc3)ccc2N2CCOCC2)cc1 | 8.03% |
| CCNC(=S)N1CCN(S(=O)(=O)c2ccc(Cl)s2)CC1 | 2.35% |
| CCCS(=O)(=O)N1CCN(C(=O)c2cccs2)CC1 | -3.26% |
| CC1(c2ccc3ccccc3c2)NC(=O)N(CC(N)=O)C1=O (stereo not drawn) | 1.06% |
